According to PubChem BioAssay (Tox21):
Records with an inconclusive call do not appear. A number with no mark means an inactive call. Calls follow the shape of the dose curve; as a rule, active = well fitted cell-killing curve with a large enough effect in the repeat runs; inconclusive = weak or mixed curves, or effect the other way; inactive = no such curve, though single readings can be large or run the other way.

Assay: qHTS assay to identify small molecule antagonists of the progesterone receptor (PR) signaling pathway - cell viability counter screen (AID 1346798); also: nearly all actives have a fitted effect of over 50% in size
Conditions: PR-UAS-bla HEK293T viability, CellTiter-Glo luminescence, 16 h; series mostly up to 92.4 µM; activity change, negative = cytotoxicity: at the top concentration
Source text: National Center for Advancing Translational Sciences [NCATS]
NIH Chemical Genomics Center [NCGC]
U.S. Environmental Protection Agency [EPA]
National Institutes of Environmental Health Sciences [NIEHS]
National Toxicology Program [NTP]
U.S. Food and Drug Administration [FDA]
Progesterone receptor (PR), a nuclear hormone receptor, plays an important role in development, metabolic homeostasis and reproduction. It is activated by the steroid hormone progesterone. Endocrine disrupting chemicals (EDCs) and their interactions with steroid hormone receptors like PR causes disruption of normal endocrine function. To identify the compounds that inhibit PR signaling, a PR-UAS-bla GripTite cell line i.e. PR-UAS-bla HEK293T (Invitrogen, Carlsbad, CA, USA) containing a beta-lactamase reporter gene under the control of an UAS response element was used to screen Tox21 10K compound library. The cytotoxicity of the Tox21 compound library against the PR-bla cell line was tested in parallel by measuring the cell viability using CellTiter-Glo assay in the same wells.
Tox21 Assay Protocol Summary:
PR-UAS-bla HEK293T cells were dispensed at 3,000 cells/4 uL of assay medium containing 2% charcoal stripped FBS per well into black wall/clear-bottom 1536-well plates using a Multidrop Combi (ThermoFisher Scientific, Waltham, MA) dispenser. After the assay plates were incubated at a 37C and 5% CO2 for 4 hr, 23 nL of compounds dissolved in DMSO, positive controls or DMSO only was transferred to the assay plate by a Pintool station (Kalypsys, San Diego, CA), followed by addition of 1 uL of R5020 in assay medium using a Flying Reagent Dispenser (FRD, Aurora Discovery, San Diego, CA). The plates were incubated at 37C and 5% CO2 for 16 hr. Then 1 uL of LiveBLAzer B/G FRET substrate was added using a Flying Reagent Dispenser, the plates were incubated at room temperature for 2 hours, and fluorescence intensity was measured by an Envision plate reader (PerkinElmer, Shelton, CT). For cell viability readout that measures cytotoxicity, 4 uL/well of CellTiter-Glo reagent was added into the assay plates using a FRD. After 30 min incubation at room temperature, the luminescence intensity in the plates was measured using a ViewLux (PerkinElmer) plate reader.
% is scaled to controls: 0 for no effect and ±100 for the full control effect.

Row | Compound | activity change, negative = cytotoxicity
1 | C=CC(=O)OCC[N+](C)(C)C | 8.84%
2 | c1cc2ccc3ccc4ccc5cccc6c(c1)c2c3c4c56 | 2.42% [at 3.27 µM]
3 | CCCCCCCCOCCC#N | 14.6%
4 | CC(=O)SCC(CC(=O)c1ccc(C)cc1)C(=O)O (stereo not given) | 4.47% [at 42.5 µM]
5 | CC1(C)S[C@@H]2[C@H](NC(=O)Cc3ccccc3)C(=O)N2[C@H]1C(=O)O (tested in a mixture with another compound) | -5.52% [at 42.5 µM]
6 | CC[C@@]1(c2ccccc2)NC(=O)N(C)C1=O | -2.84% [at 42.5 µM]
7 | C=CC(=O)CC | -8.86%
8 | CC(=O)c1c(C)cc(C(C)(C)C)cc1C | 25.4%
9 | N#CC1(N)CCCCC1 | 0.666%
10 | CC(C)(C)C(=O)NCCCC(=O)O | 17.4% [at 42.5 µM]
11 | CC/C=C/CCCCCCCCCCOC(C)=O | -13.9%
12 | COc1ccccc1N1CCN(CC(O)COc2cc(OC)c(OC)c(OC)c2)CC1 (stereo not given) | 1.45% [at 42.5 µM]
13 | CC1(C)CC(N)CC(C)(C)N1 | 6.92%
14 | C=CCON/C(CCC)=C1\C(=O)CC(C)(C)C(C(=O)OC)=C1O | -5.46%
15 | CO/N=C(\C(=O)O)c1csc(NC(=O)CCl)n1 | -0.132% [at 42.5 µM]
16 | CC(CC(=O)Cl)CC(C)(C)C (stereo not given) | 13%
17 | Cc1cc(C)c(C)c(C)c1 | 8.4%
18 | CC(C)(C)c1ccc(C(=O)CCCCl)cc1 | -7.08% [at 42.5 µM]
19 | CCN(CC)CC | -7.31%
20 | CCCCS | 6.57%

Row | Compound | activity change, negative = cytotoxicity
21 | COc1cc2nc(N3CCN(C(=O)C4CCCO4)CC3)nc(N)c2cc1OC (stereo not given) | -8.36% [at 42.5 µM]
22 | COC(=O)c1ccccc1Cl | -14.8%
23 | CC(=O)OCC(=O)[C@@]1(O)CC[C@H]2[C@@H]3CCC4=CC(=O)C=C[C@]4(C)[C@H]3[C@@H](O)C[C@@]21C | -12.2% [at 42.5 µM]
24 | C[C@@H]1CCC[C@H](C)N1CCCC(O)(c1ccccc1)c1ccccn1 (stereo not given in full) | 1.82% [at 42.5 µM]
25 | CCCCN=C(N)N=C(N)N | 1.79% [at 42.5 µM]
26 | O=C(O)CCC(=O)Nc1ccc(S(=O)(=O)Nc2nccs2)cc1 | -8.29% [at 42.5 µM]
27 | CC(C)c1cc(C(C)C)cc(C(C)C)c1 | 0.997%
28 | C=CCOC(=O)CCCCCCCC | 18.7%
29 | CSC(=O)c1cccc2nnsc12 | 10%
30 | CCO/C=C1\N=C(c2ccccc2)OC1=O | -28%
31 | COC(=O)c1cc(Cl)c(NC(C)=O)cc1OC | 4.7% [at 42.5 µM]
32 | Clc1ccc2c(c1)Nc1ccccc1S2 | 9.6% [at 42.5 µM]
33 | C=CCn1cc[n+](C)c1 | 8.67%
34 | O=C1CCCc2c(O)cccc21 | 4.28% [at 42.5 µM]
35 | Cc1ccc2ccccc2n1 | 5.57%
36 | CCCCc1ccc(Cl)cc1 | -13.4%
37 | Cc1ccc(NC(N)=O)cc1 | 7.99%
38 | C=C(C)C(=O)OCCCC | 10.6%
39 | CCOCCOCCOC(C)=O | 0.268%
40 | c1coc(Cn2cccc2)c1 | 5.98%
